Measurements published in the supplement of paper PMC8728848.
The sample as a whole holds a higher share of the strongest signals than the screen did.

Experiments:
Test in all cases: glycan array binding signal (z-score within array); higher = stronger binding
Conditions in all cases: glycan notation: IUPAC condensed, linker removed
[1] = biological target: Fuc(a1-2)Gal(b1-3)GalNAc(a1-3)[Fuc(a1-2)]Gal(b1-4)GlcNAc
Method in brief: (§1)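 Glycan array data came from 3228 arrays in the Consortium for Functional Glycomics database, and only arrays with an available protein sequence were kept. Glycan names were put into IUPAC-condensed notation, and columns mapping to the same glycan were averaged. The binding signal is a within-array Z-score, averaged across arrays of one protein sequence run at different concentrations or buffers and across linkers. A negative Z-score can be read as non-binding.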

[2] = biological target: Fuc(a1-2)Gal(b1-3)GlcNAc(b1-3)[Gal(b1-4)GlcNAc(b1-6)]Gal(b1-4)Glc
Method in brief: as §1

[3] = biological target: Fuc(a1-2)Gal(b1-4)GlcNAc(b1-6)GalNAc
Method in brief: as §1

[4] = biological target: Fuc(a1-2)Gal3S(b1-4)GlcNAc
Method in brief: as §1

Fuc(a1-2)[Gal(a1-3)]Gal = biological target: Fuc(a1-2)[Gal(a1-3)]Gal
Method in brief: as §1

[5] = biological target: Fuc(a1-2)[GalNAc(a1-3)]Gal(b1-3)GlcNAc
Method in brief: as §1

Fuc(a1-4)GlcNAc = biological target: Fuc(a1-4)GlcNAc
Method in brief: as §1

[6] = biological target: Gal(a1-3)Gal(b1-3)GlcNAc(b1-6)GalNAc
Method in brief: as §1

[7] = biological target: Gal(a1-3)Gal(b1-4)GlcNAc(b1-2)Man(a1-3)[Gal(a1-3)Gal(b1-4)GlcNAc(b1-2)Man(a1-6)]Man(b1-4)GlcNAc(b1-4)GlcNAc
Method in brief: as §1

Gal(b1-3)GalNAc = biological target: Gal(b1-3)GalNAc
Method in brief: as §1

[8] = biological target: Gal(b1-3)GalNAc(a1-3)[Fuc(a1-2)]Gal(b1-4)Glc
Method in brief: as §1

[9] = biological target: Gal(b1-3)GlcNAc(b1-2)Man(a1-3)[Gal(b1-3)GlcNAc(b1-2)Man(a1-6)]Man(b1-4)GlcNAc(b1-4)GlcNAc
Method in brief: as §1

[10] = biological target: Gal(b1-3)GlcNAc(b1-2)[Gal(b1-3)GlcNAc(b1-6)]Man(a1-6)[Gal(b1-3)GlcNAc(b1-2)Man(a1-3)]Man(b1-4)GlcNAc(b1-4)GlcNAc
Method in brief: as §1

[11] = biological target: Gal(b1-3)GlcNAc(b1-3)Gal(b1-3)GlcNAc
Method in brief: as §1

[12] = biological target: Gal(b1-3)[GlcNAc(b1-6)]GalNAc
Method in brief: as §1

[13] = biological target: Gal(b1-3)[Neu5Ac(a2-6)]GlcNAc(b1-4)Gal(b1-4)Glc
Method in brief: as §1

[14] = biological target: Gal(b1-4)GlcNAc(b1-3)Gal(b1-3)GalNAc
Method in brief: as §1

[15] = biological target: Gal(b1-4)GlcNAc(b1-3)Gal(b1-4)GlcNAc(b1-2)[Gal(b1-4)GlcNAc(b1-3)Gal(b1-4)GlcNAc(b1-6)]Man(a1-6)[Gal(b1-4)GlcNAc(b1-3)Gal(b1-4)GlcNAc(b1-2)Man(a1-3)]Man(b1-4)GlcNAc(b1-4)[Fuc(a1-6)]GlcNAc
Method in brief: as §1

[16] = biological target: Gal(b1-4)GlcNAc(b1-3)Gal(b1-4)GlcNAc(b1-3)Gal(b1-4)GlcNAc(b1-2)Man(a1-3)[Gal(b1-4)GlcNAc(b1-3)Gal(b1-4)GlcNAc(b1-3)Gal(b1-4)GlcNAc(b1-2)Man(a1-6)]Man(b1-4)GlcNAc(b1-4)[Fuc(a1-6)]GlcNAc
Method in brief: as §1

[17] = biological target: Gal(b1-4)GlcNAc(b1-3)Gal(b1-4)GlcNAc(b1-3)Gal(b1-4)GlcNAc(b1-2)[Gal(b1-4)GlcNAc(b1-3)Gal(b1-4)GlcNAc(b1-3)Gal(b1-4)GlcNAc(b1-6)]Man(a1-6)[Gal(b1-4)GlcNAc(b1-3)Gal(b1-4)GlcNAc(b1-3)Gal(b1-4)GlcNAc(b1-2)Man(a1-3)]Man(b1-4)GlcNAc(b1-4)[Fuc(a1-6)]GlcNAc
Method in brief: as §1

[18] = biological target: Gal(b1-4)GlcNAc(b1-3)[Fuc(a1-3)GlcNAc(b1-6)]Gal(b1-4)Glc
Method in brief: as §1

[19] = biological target: Gal(b1-4)GlcNAc(b1-6)GalNAc
Method in brief: as §1

[20] = biological target: Gal(b1-4)GlcNAc(b1-6)[Gal(b1-3)]GalNAc
Method in brief: as §1

[21] = biological target: GalNAc(b1-3)Gal(a1-4)Gal(b1-4)GlcNAc(b1-3)Gal(b1-4)Glc
Method in brief: as §1

GalNAc(b1-3)GalNAc = biological target: GalNAc(b1-3)GalNAc
Method in brief: as §1

[22] = biological target: GalNAc3S(b1-4)[Fuc(a1-3)]GlcNAc
Method in brief: as §1

B1: MpAFP NterminalRI GFP (Marinomonas primoryensis) (protein)
chain: MSDNQFPFATLGNAIGFITKLDGSVTVQSIDGQERVLKLGDPIFFGETVLTGGSGSVTIAFVDGTDVVIGGDSIVEMTDEIYNTGDNEDLVADSSSEIDALQNAILAGDDPTLIQDAPAAGNTLADQQRVDVSIERNDNSAQAGFGVDTQSSLPTYGYDTDNGNGGQATEREYSAPSLSRTLNQSPLLEHHHHHH
- glycan array binding signal (z-score) [1]: -0.525
- glycan array binding signal (z-score) [2]: -0.221
- glycan array binding signal (z-score) [3]: 1.68
- glycan array binding signal (z-score) [4]: -0.495
- glycan array binding signal (z-score) (Fuc(a1-2)[Gal(a1-3)]Gal): -0.494
- glycan array binding signal (z-score) [5]: -0.215
- glycan array binding signal (z-score) (Fuc(a1-4)GlcNAc): 2.46
- glycan array binding signal (z-score) [6]: -0.446
- glycan array binding signal (z-score) [7]: -0.164
- glycan array binding signal (z-score) (Gal(b1-3)GalNAc): -0.228
- glycan array binding signal (z-score) [8]: -0.422
- glycan array binding signal (z-score) [9]: -0.119
- glycan array binding signal (z-score) [10]: -0.305
- glycan array binding signal (z-score) [11]: -0.424
- glycan array binding signal (z-score) [12]: -0.473
- glycan array binding signal (z-score) [13]: -0.565
- glycan array binding signal (z-score) [14]: -0.412
- glycan array binding signal (z-score) [15]: 4.16
- glycan array binding signal (z-score) [16]: 0.649
- glycan array binding signal (z-score) [17]: 2.76
- glycan array binding signal (z-score) [18]: -0.081
- glycan array binding signal (z-score) [19]: -0.473
- glycan array binding signal (z-score) [20]: 0.083
- glycan array binding signal (z-score) [21]: -0.509
- glycan array binding signal (z-score) (GalNAc(b1-3)GalNAc): -0.576
- glycan array binding signal (z-score) [22]: -0.39
